The other results are listed elsewhere or left out. The source made the active and inactive calls.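 How the source made its calls, unless noted: active means mean inhibition of at least 40% at 20 µM; inactive means the rest.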
Molecular target: Protein Mdm4 (Homo sapiens) + E3 ubiquitin-protein ligase Mdm2 (Homo sapiens) (UniProt O15151+Q00987)
Assay: retested Mdm2-MdmX interaction blockers, confirmation, cell-based, luminescence, single concentration, set 2 (AID 504601;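 active means mean inhibition of the luminescence signal across two replicates at or above 26 percent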)
Settings: SaOS-2 split-luciferase Mdm2/MdmX complementation, at 8 µM, hits give high values

Sequence of Protein Mdm4 (Homo sapiens) + E3 ubiquitin-protein ligase Mdm2 (Homo sapiens) (O15151 whole entry, looked up): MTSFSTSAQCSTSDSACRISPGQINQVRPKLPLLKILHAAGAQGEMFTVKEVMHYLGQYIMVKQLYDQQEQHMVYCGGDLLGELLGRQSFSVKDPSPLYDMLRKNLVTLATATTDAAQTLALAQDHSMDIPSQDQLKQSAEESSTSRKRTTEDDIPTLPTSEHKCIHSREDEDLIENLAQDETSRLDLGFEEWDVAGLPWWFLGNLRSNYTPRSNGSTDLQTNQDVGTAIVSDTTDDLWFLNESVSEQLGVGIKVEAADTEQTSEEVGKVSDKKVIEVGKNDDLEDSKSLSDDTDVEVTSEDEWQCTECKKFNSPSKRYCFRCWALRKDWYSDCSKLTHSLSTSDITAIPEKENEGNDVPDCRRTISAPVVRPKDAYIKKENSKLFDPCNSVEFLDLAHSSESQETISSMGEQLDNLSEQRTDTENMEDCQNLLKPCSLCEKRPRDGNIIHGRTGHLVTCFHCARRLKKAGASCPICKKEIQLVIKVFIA
Sequence of Protein Mdm4 (Homo sapiens) + E3 ubiquitin-protein ligase Mdm2 (Homo sapiens) (Q00987 whole entry, looked up): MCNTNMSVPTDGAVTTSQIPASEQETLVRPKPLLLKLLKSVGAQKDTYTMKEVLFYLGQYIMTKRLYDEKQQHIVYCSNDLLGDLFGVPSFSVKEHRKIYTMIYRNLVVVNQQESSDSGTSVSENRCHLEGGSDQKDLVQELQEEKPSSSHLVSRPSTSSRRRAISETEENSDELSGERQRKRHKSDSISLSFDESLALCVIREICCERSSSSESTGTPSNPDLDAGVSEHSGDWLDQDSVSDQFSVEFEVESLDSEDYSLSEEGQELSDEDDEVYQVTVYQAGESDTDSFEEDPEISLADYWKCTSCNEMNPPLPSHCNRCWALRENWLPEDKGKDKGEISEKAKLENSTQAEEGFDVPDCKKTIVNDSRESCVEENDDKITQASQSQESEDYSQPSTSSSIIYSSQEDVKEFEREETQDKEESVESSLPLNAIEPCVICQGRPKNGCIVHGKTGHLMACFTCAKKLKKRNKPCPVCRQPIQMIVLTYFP

inhibition, active:
CCN(CC)S(=O)(=O)c1ccc(NC(=O)c2cccnc2Cl)c(NC(=O)c2cccnc2Cl)c1 75.5%, CC(=O)Nc1ccc(NC(=O)C(C)OC(=O)c2ccccc2C(=O)c2ccc(Cl)c([N+](=O)[O-])c2)cc1 (stereo not drawn) 102%, O=C(CC(O)(C(F)(F)F)C(F)(F)F)Nc1ccc(Cl)c(Cl)c1 103%, Cc1[nH]c(=O)c(C(=O)/C=C/c2ccccc2)c2c1CCCC2 103%, Cc1cccc(NC(=O)c2nc(S(=O)(=O)Cc3ccccc3)ncc2Cl)c1 103%, CC1CCCCC1NC(=O)/C(C#N)=C/C=C/c1ccccc1[N+](=O)[O-] (stereo not drawn) 103%, CN(C)CC(O)COc1ccc(C(C)(C)c2ccc(OCC(O)CN(C)C)cc2)cc1 (stereo not drawn) 94.2%, COc1ccc(C(CCN(Cc2ccc(OC)c(OC)c2)C(=O)CCl)c2ccccc2)cc1 (stereo not drawn) 103%, CCCCCCCCCCOC(=O)Cn1c(COc2ccc(C)cc2)[n+](C)c2ccccc21 103%, O=C(Nc1ccc(C(=O)N2CCOCC2)cc1)Nc1cccc(C(F)(F)F)c1 84.2%, Cc1ccc(CS(=O)(=O)c2ncc(Cl)c(C(=O)Nc3nnc(C)s3)n2)cc1 103%, CCOC(=O)/C(=C\c1ccc([N+](=O)[O-])cc1)C(=O)c1cc(C(C)=O)c(Nc2ccccc2)s1 100%, COc1cc(NC(=O)c2[nH]cnc2C(N)=O)cc(C(=O)Nc2cccc(C(F)(F)F)c2)c1 101%, COc1cccc(/C=N/Nc2cc(C)nc(-c3ccccc3O)n2)c1O 99.7%, CC[C@]1(C(=O)OC)[C@H]2C(=O)N(Cc3ccccc3)C(=O)[C@H]2[C@H]2CN=C(SCc3ccc(Cl)cc3)N21 103%, O=[N+]([O-])c1c(NCCO)cc(Sc2nc3ccccc3s2)c2nonc12 102%

Test system: not listed separately
Assay: Apaf-1 inhibitors, single-dose retest, confirmation, biochemical, fluorescence, DEVD-Rh110, 20 µM (AID 504614);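 further: plate controls were DMSO wells for no effect and DEVD-CHO caspase inhibitor control wells for full effect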
Settings: reconstituted apoptosome, caspase-3 DEVD-Rh110 fluorescence; at 20 µM; hits give high values

inhibition, active:
CCCCCCCCCCOC(=O)Cn1c(COc2ccc(C)cc2)[n+](C)c2ccccc21 81.3%

inhibition, inactive:
COc1ccccc1C1C(C#N)=C(N)Oc2c1c(-c1ccccc1)nn2-c1ccccc1 (stereo not drawn) 19.9%, Cc1cc2oc3ccc(NCCC4CCCN4C)cc3c(=O)c2cc1C (stereo not drawn) 10.1%, COc1ccc(N(CCC(=O)NCCc2ccccc2)S(=O)(=O)c2ccc(C)cc2C)cc1 35.9%, C[C@@H](CN1CCC[C@H]1CN1C(N)=NC[C@@H]1Cc1ccccc1)N1C[C@@H](Cc2ccccc2)N(CCCC2CCCC2)C1=N 11.8%, Cc1cc(N2CCCC2)ccc1NC(=O)COc1ccc(Cl)cc1 28.9%, Cc1ccsc1/C=N/NC(=O)Cc1cc(=O)[nH][nH]1 17.5%, NC(N)=NCCCc1cn(CC(=O)N2CCNCC2)nn1 9.2%, C(=N/Nc1cc(N2CCOCC2)nc(N2CCOCC2)n1)/c1ccccc1 27.8%, CCN1C(=NCc2ccc(OC)cc2)N[C@@H](CCc2ccccc2)[C@H](C(=O)NCc2ccc(OC)cc2)[C@H]1C 4.13%, C#CCOCCOCCOCCNc1nc(N2CCN(C(=O)CCCCCCCCCCNC(=O)[C@H](CCCCN)n3cc(C)nn3)CC2)nc(N2CCN(C(=O)CCCCCCCCCCNC(=O)[C@H](CO)n3cc(CCCSC)nn3)CC2)n1 4.3%, c1ccc(C[C@H]2CNCCN2CCC23CC4CC(CC(C4)C2)C3)cc1 1.61%, Nc1ccc2nn(-c3ccc(Cl)cc3)nc2c1 35.8%, Cc1ccc2nc(N3CCN(C(=O)c4ccco4)CC3)sc2c1 15.7%, O=C1Nc2ccc([N+](=O)[O-])cc2C1=Nc1cccc(CO)c1 39.8%, C=CCn1c(N)c(C(=O)OCC(C)C)c2nc3ccccc3nc21 19.4%, CCOc1c(Br)cc(/C=C2\C(=O)N(CCC#N)N=C2C)cc1OC 13.1%, O=S(=O)(Nc1ccc(O)c2ccccc12)c1ccc(OC(F)(F)F)cc1 21.3%, O=C(O)c1cc(Cl)c(Cl)cc1C(=O)Nc1cccc2ncccc12 1.69%, COc1ccc(NC(=O)CN(Cc2ccccc2)S(C)(=O)=O)cc1OC 3.82%, O=C(N/N=C\c1cccnc1)c1cc(-c2ccccc2)nc2c(Cl)cccc12 11.8%, CCC(C)(C)c1ccc(OCC(=O)N(C)C)c(C(C)(C)CC)c1 17.9%

Source: PubChem BioAssay
